This is a sample that favours compounds with a hit; in the whole collection about 10% have one here.
Sfp inh = Sfp phosphopantetheinyl transferase inhibition; 3.5% of 310,000 active; Q9F4F7; Biochemical Sfp PPTase activity, qHTS; AID 1490; Potency, µM, for the others: largest response in the series, negative = inhibition, usual class: inhibitors;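 note: the enzyme is Sfp with the accession as filed and its product quenches rhodamine fluorescence; potency is the fitted concentration of half-maximal effect; 0% = enzyme reaction without inhibitor and -100% = no enzyme wells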
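Fluorescence-quenching assay: 15 nM Sfp-PPTase preincubated 15 min at room temperature with compound, then 5 uM rhodamine-CoA and 12.5 uM BHQ-2-labelled YbbR peptide added. Fluorescence (ex 525/em 598 nm) read at start and after 30 min; difference gives rate.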
VDR inh = blocks the human vitamin D receptor | P11473 | VDR-SRC2-3 peptide fluorescence polarization, 2 h | 0.93% of 400,000 active | AID 504847 | Potency, µM, for the others: max response, negative = inhibition, actives largely listed as inhibitors; note: potency is the fitted concentration of half-maximal effect
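VDR–SRC2-3 interaction, FP format. Cmpds 23 nl via pintool, brief spin, 2 h ambient incubation.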
Mm-Cpn inhibitor = inhibitors of Methanococcus maripaludis chaperonin TRiC (MmCpn) | purified Mm-Cpn ATPase, ADP Transcreener TR-FRET | Potency, µM (titrated, usually from 76.9 µM), inactives show at the highest dose activity, negative = inhibition, most hits filed as inhibitors | 0.031% of 330,000 active | AID 504842; note: potency is the fitted concentration of half-maximal effect; nearly all actives have a fitted effect of over 80% in size
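ATP (10 uM final) was added to archaeal chaperonin (25 nM final) after 10 min exposure to test compound at 37°C; after 30 min further incubation, ADP was detected by competitive TR-FRET.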
PLK1 PBD block = blocks phosphopeptide binding to human PLK1 polo-box domain; Plk1 PBD binding of FITC phosphopeptide, fluorescence polarization; 2.8% of 360,000 active; Potency, µM, for inactives: max response, negative = inhibition, hits mostly inhibitors; note: potency is the fitted concentration of half-maximal effect; series mostly up to about 57 µM; nearly all actives have a fitted effect of over 65% in size
Target sequence (P53350 whole entry, looked up, the tested form may be a part): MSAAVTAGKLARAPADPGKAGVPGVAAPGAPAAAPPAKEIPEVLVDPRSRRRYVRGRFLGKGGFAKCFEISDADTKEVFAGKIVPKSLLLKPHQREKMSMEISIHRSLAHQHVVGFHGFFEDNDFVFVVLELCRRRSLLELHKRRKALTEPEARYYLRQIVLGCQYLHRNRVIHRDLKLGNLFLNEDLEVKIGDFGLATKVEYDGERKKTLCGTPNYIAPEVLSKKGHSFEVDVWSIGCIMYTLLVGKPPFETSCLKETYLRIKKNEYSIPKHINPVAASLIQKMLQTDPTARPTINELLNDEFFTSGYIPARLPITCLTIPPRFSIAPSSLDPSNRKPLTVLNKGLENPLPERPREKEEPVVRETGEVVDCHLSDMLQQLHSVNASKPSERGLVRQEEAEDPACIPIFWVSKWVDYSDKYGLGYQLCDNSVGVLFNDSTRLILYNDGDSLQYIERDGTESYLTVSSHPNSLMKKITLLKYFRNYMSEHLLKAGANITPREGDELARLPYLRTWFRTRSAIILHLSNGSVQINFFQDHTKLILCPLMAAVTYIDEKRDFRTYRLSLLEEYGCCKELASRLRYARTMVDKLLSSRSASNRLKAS
CCT chaperon mod = changes cytosolic chaperonin activity; 0.3% of 360,000 active; purified chaperonin ATPase assay, HTRF ADP detection, 30 min; AID 651819; activity change, % (no concentration beside the values), hits read low; in the data active = activity change below about -30%
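Enzyme 40 or 20 nM (batch-dependent) in Tris pH 7.4/KCl/MgCl2/DTT; cpd 76 uM single point; ATP 10 uM; 30 min 37 °C; Transcreener ADP HTRF detection, 30 min RT; ratio 665/615.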
G9a inh = blocks human histone lysine methyltransferase G9a. Q96KQ7. G9a H3K9 monomethylation, AlphaScreen, 2 h. Potency, µM (titrated, usually from 102 µM), for inactives: top-dose activity, negative = inhibition, usual class: inhibitors. 8.8% of 350,000 active; note: potency is the fitted concentration of half-maximal effect; nearly all actives have a fitted effect of over 75% in size
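Quantitative HTS format: methyltransferase activity on a biotin-tagged H3K9 peptide is measured by AlphaScreen, using a rabbit anti-monomethyl-H3K9 antibody with streptavidin donor and anti-IgG acceptor beads. Final levels are 20 nM enzyme, 500 nM peptide, 20 uM SAM; 2 h RT.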
* hit, by the source's call; u = inconclusive; x = not tested or not shown; [ ] = dose if it differs, or a comment. Unless noted, calls come from the whole dose curve; as a rule, active = well fitted curve in the direction sought with a large enough effect; inconclusive = small, poorly fitted or top-dose-only effect, or another doubt; inactive = no such curve, though single readings can be large; an effect the other way counts as inactive or inconclusive. Unless noted, % is set by controls: 0 for no effect and ±100 for the full control effect.

SMILES	Sfp inh	VDR inh	Mm-Cpn inhibitor	PLK1 PBD block	CCT chaperon mod	G9a inh
CC1(C)Cc2c(sc(NC(=S)NC(=O)c3ccccc3)c2C(=O)O)CO1	-10%	-7%	-9%	-14%	-3	40µM*
COc1cc(CN(C)C(=O)C(=O)c2c[nH]c3ccccc23)ccc1O	x	-8%	x	-10%	-1	x
CN(C(=O)c1c(O)c2ccccc2n(C)c1=O)c1ccccc1	12%	5%	x	x	x	-11%[12.7 µM]
CC(C)c1ccc(S(=O)(=O)NCc2ccc3c(c2)CCN3C(=O)c2ccccc2)cc1	x	4%	x	x	x	10%[59 µM]
C/C=C1\COC(C(=O)NCc2ccccn2)(C(F)(F)F)C=C1C=C(C)C (stereo not drawn)	-5%	u	x	x	x	x
CC(C)(C)OC(=O)N1CCC(c2cc(=O)n3[nH]c(-c4ccc(Cl)cc4)cc3n2)CC1	-1%	-3%	2%	4%	-1	30%
Cc1ccccc1Nc1oc(-c2ccccc2)nc1-c1cccc2ccccc12	0%	13%	x	x	x	x
Cn1c(=O)c2c(nc(SC3C(=O)CC(C)(C)CC3=O)n2C)n(C)c1=O	56µM*	9%	1%	-1%	-1	u
S=c1[nH]nc(-c2ccncc2)n1/N=C/c1cn(-c2ccccc2)nc1-c1ccc(Cl)cc1	15%	-2%	0%	-7%	1	-12%
COC(=O)c1nc2n(n1)C(c1cccc(Cl)c1)C(C(=O)Nc1ccccc1OC)=C(C)N2 (stereo not drawn)	x	-15%	x	x	x	-39%[59 µM]
COC(=O)c1cc(C)sc1NC(=O)CSc1ncccn1	u	-9%	4%	u	1	10µM*
Cc1ccc(N2CCN(C(=O)C3CCN(S(=O)(=O)c4ccc5c(c4)oc(=O)n5C)CC3)CC2C)cc1 (stereo not drawn)	x	-5%	x	x	x	-37%[59 µM]
Cc1ccc(/C=C/C(=O)NCCCN2CCN(CCCNC(=O)/C=C/c3ccc(C)o3)CC2)o1	0%	3%	-3%	-7%	0	-12%[59 µM]
Fc1ccccc1SCc1nnc(-c2ccccc2Br)o1	-30%	45µM*	-3%	3.4µM*	0	-10%
COc1cc(NC(=O)COc2ccc3c(C)cc(=O)oc3c2C)cc(OC)c1OC	-5%	16%	-4%	-9%	1	24%
Cc1ccc(N2CCN(S(=O)(=O)c3cccc4ccccc34)CC2)cc1Cl	x	-5%	x	x	x	39%[59 µM]
Nc1ncc(Br)cc1S(=O)(=O)Nc1cc(C(F)(F)F)cc(C(F)(F)F)c1	22%	u	0%	30µM*	-5	x
O=C(CN1CCOCC1)NNC(=O)c1ccc([N+](=O)[O-])cc1	-3%	22%	-4%	0%	0	50µM*
NC(=O)C1CCN(C(=O)c2ccc(NC(=O)c3nsc4ccccc34)cc2)CC1	x	-8%	x	x	x	20%[59 µM]
CCOc1ccc(S(=O)(=O)NCCN2CCOCC2)c2ccccc12	79µM*	22%	1%	-11%	1	1%[59 µM]
CC(C)C(=O)N1CCN(C2=NS(=O)(=O)c3ccccc32)CC1	16%	-1%	1%	6.7µM*	-1	6%[59 µM]
CC(C(=O)Nc1cc([N+](=O)[O-])ccc1Cl)N1CCN(c2ccc(O)cc2)CC1 (stereo not drawn)	56µM*	-21%	0%	-11%	-1	7.9µM*
CCCOc1ccc(Cc2nn[nH]n2)cc1	-6%	-3%	0%	-22%	1	50µM*
O=C(O/N=C/c1ccc(Cl)cc1)C1CCCCC1	16%	u	1%	2%	-1	40%
Cc1ccc(NC(=O)COc2coc(CN3c4ccccc4CC3C)cc2=O)c(C)c1 (stereo not drawn)	x	-6%	-1%	-1%	0	50µM*
SMILES	Sfp inh	VDR inh	Mm-Cpn inhibitor	PLK1 PBD block	CCT chaperon mod	G9a inh
Cc1ccc(Nc2nnc(SCC(=O)c3ccc(Br)s3)s2)c(C)c1	2%	0%	-11%	13%	1	11µM*
Cc1nc(-c2ccccc2)c(-c2ccncc2)o1	11%	1%	x	x	x	x
COc1cccc(N2CCN(C(=O)c3ccc4nc[nH]c4c3)CC2)c1	8%	13%	0%	0%	0	u
Cc1cc(OCCCCNC(C)C)cc(C(C)C)c1	-24%	3%	0%	2%	-1	28µM*
COc1ccc(-c2cc(C(=O)Nc3cc(S(=O)(=O)N4CCOCC4)ccc3N3CCOCC3)c3ccccc3n2)cc1	20%	-6%	-11%	3%	0	-40%
CCc1nn(-c2ccccc2)c2nc(-c3ccc(O)cc3)c3cc(OC)c(OC)cc3c12	x	-13%	x	x	x	32%[59 µM]
Nc1nnc(SCC(=O)N2CCCCC2)s1	17%	-4%	1%	-12%	-2	51%
N=C(N)n1cccn1	50µM*	2%	x	x	x	u
O=C(COc1ccc(/C=C\[N+](=O)[O-])cc1)N1CCOCC1	40µM*	u	-1%	u	-1	10µM*
CCOCCCNC(=S)N1CCN(Cc2ccco2)CC1	u	-2%	-1%	-2%	0	10µM*
COc1ccccc1-c1nnc(C2CCN(S(=O)(=O)c3ccccc3[N+](=O)[O-])CC2)o1	-13%	-8%	0%	-22%	-1	40µM*
O=C1NN(c2ccc(Br)cc2)C(=O)/C1=C\c1ccc(O)cc1O	14%	-2%	3%	30µM*	3	x
CC(C)(C)NS(=O)(=O)c1ccc2[nH]c3c(c2c1)CCCCC3	7%	-14%	1%	-10%	-1	71µM*
Cc1ccc(CCNC(=O)C23CN(Cc4ccccc4)CC2C(c2ccc([N+](=O)[O-])cc2)=NO3)cc1 (stereo not drawn)	10µM*	-20%	1%	-15%	-4	-14%[59 µM]
Cc1oc(-c2ccc(C(=O)NCc3ccc(F)cc3)cc2)nc1CS(=O)c1ccccc1 (stereo not drawn)	x	11%	x	x	x	u
CC(C)(C)NC[C@@H](O)COc1nsnc1N1CCOCC1	8%	2%	x	x	x	1%[2.33 µM]
C/C(=N/NC(=O)CNC(=O)c1cccnc1)c1cccc([N+](=O)[O-])c1	-21%	-3%	-3%	-2%	-2	66%[59 µM]
O=C(NNc1nc2cc3c(cc2s1)OCO3)c1ccc(F)cc1	28µM*	8%	1%	-2%	2	8.9µM*
Cc1ccc(-c2nn(-c3cccc(F)c3)cc2CN2CCN(c3ccccn3)CC2)o1	40µM*	-33%	-6%	-18%	-1	u
COc1ccc(-n2c(=O)c3ccc(C(=O)NCc4ccc(C)cc4)cc3n(Cc3cccc(Cl)c3)c2=O)cc1	x	-8%	x	x	x	7%[59 µM]
COC(=O)CCc1sc(Nc2ccccc2)nc1-c1ccc(OC)cc1	1%	-6%	-5%	-15%	-3	11µM*
CCCC(C)NC(=O)COC(=O)c1cccc(NS(C)(=O)=O)c1 (stereo not drawn)	7%	-3%	1%	30µM*	2	x

Source: PubChem (National Center for Advancing Translational Sciences (NCATS))
